# Reference: ChEMBL document CHEMBL4513216, “Probing the Open Global Health Chemical Diversity Library for Multistage-Active Starting Points for Next-Generation Antimalarials” (ACS Infect Dis, 2020)
# About 2,700 (4%) of roughly 68,000 compounds showed an effect of 50% or more. The entries come from a sample that favours strong results as a whole.
# Tested on: Plasmodium berghei
# Assay: Screen against P. berghei liver stage (PbLuc), transformed with Luciferase, at 2uM
# Type: functional, HepG2
# Details: tested at 2 uM
row,Structure (SMILES),INHIBITION
1,COCc1ccccc1NC(=O)[C@@H]1CCCN1C(=O)c1ccco1,1.86%
2,Cc1ccccc1[C@@H]1CN(CCOCCO)C[C@H]1C(=O)O,35.46%
3,CC(C)N1CCN(C(=O)Cc2csc(-c3ccco3)n2)CC1,28.18%
4,COCCN1CCC2(CCN(c3ncccn3)CC2)C1=O,0.2%
5,Cc1nn(CC(=O)Nc2cccc(F)c2)c(N)c1C#N,-33.61%
6,CC(C)(C)CC(NC(=O)N1CCC(C(N)=O)CC1)C(F)(F)F (configuration not stated),4.34%
7,CCOc1nc2cnccc2n(CC(=O)NCCc2ccccc2)c1=O,28.85%
8,CSc1ccc(CN(C)Cc2noc(C(C)(C)C)n2)cc1,21.28%
9,Cc1cc(=O)n2ncnc2n1CC(O)c1cc(Cl)ccc1Cl (configuration not stated),50.59%
10,Cc1nccn1-c1nccnc1C1CCN(Cc2ccc(F)cc2)CC1,-42.32%
11,CCOC(=O)N1CCN(c2nc(NCCCO)c3ccccc3n2)CC1,7.14%
12,CCc1ccc(C(COC)NC(=O)c2ccc(C(N)=O)cc2)o1 (configuration not stated),15.56%
13,Cc1cnc(CNC(=O)[C@@]23CCO[C@@H]2CCN(c2ncccn2)C3)cn1,4.08%
14,O=C(NC1CCCC1)O[C@H]1COCCN(c2nc3ccccc3o2)C1,52.91%
15,FC1(F)CCN(Cc2cccnc2)CC12CCN(c1ccccn1)C2 (configuration not stated),3.35%
16,Cn1cc(-n2cc3nc(N4CCOCC4)[nH]cc-3c2=O)cn1,13.95%
17,NC(=O)CN1CCCC1c1csc(Nc2cnccn2)n1 (configuration not stated),-20.73%
18,CC(C(=O)Nc1ccnn1C(C)C)N1CCN(Cc2ccon2)CC1 (configuration not stated),62%
19,Cc1noc(C2CCN(C(=O)CCc3ccccn3)CC2)n1,9.36%
20,CCC(C)(CNC(=O)Nc1nncs1)N1CCOCC1 (configuration not stated),-42.64%
21,c1csc(-c2nc(CN3CCOC(Cn4cncn4)C3)cs2)c1 (configuration not stated),66.97%
22,Cn1ncc(C(=O)OCC2CC(=O)N(c3ccccc3)C2)c1C(F)F (configuration not stated),26.62%
23,CN(C)C(=O)NC1COC2(CCN(Cc3ccc(N(C)C)cc3)CC2)C1 (configuration not stated),53.98%
24,Cc1cc(CN2CC[C@H]3C[C@H](c4nc(C5CC5)cs4)O[C@@H]3C2)no1,35.84%
25,c1coc(-c2nc(CN3CCn4c(nnc4C4CC4)C3)cs2)c1,39.65%
26,O=C(NCC1(O)CCSCC1)c1ccoc1,53.61%

row,Structure (SMILES),INHIBITION
1,CN(CCOCC1CC1)C(=O)Nc1ccc(C#N)c(Cl)c1,-47.52%
2,O=S(=O)(CCNC1CCc2ncnn2C1)c1ccccc1 (configuration not stated),11.18%
3,CC(C)N1[C@H](Cn2cncn2)C[C@@H]2CN(Cc3cccs3)CC[C@@H]21,13.25%
4,c1cncc(COCC2CN(Cc3ccsc3)Cc3ccnn3C2)c1 (configuration not stated),-10.99%
5,CCOCCN1CCN(Cc2nnc(C3CC3)o2)CC1CC (configuration not stated),-0.55%
6,COc1ccc(-c2noc([C@@H]3C[C@@H](O)CN3C3CCOCC3)n2)cc1,38.62%
7,CCN1C(=O)CO[C@@H]2CN(C(=O)C3CCOCC3)C[C@H]21,18.31%
8,Cn1nccc1-c1ccc2nc(C3CCNCC3)nn2c1,39.51%
9,c1cnc(N2CCCC(c3cc4cccnc4[nH]3)C2)nc1 (configuration not stated),14.47%
10,Fc1cccnc1O[C@@H]1CN(Cc2ccco2)[C@@H]2CCCO[C@@H]21,-8.22%
11,O=C(c1ccco1)N1CCCC1C1CCN(Cc2ccccc2)CC1 (configuration not stated),3%
12,CSc1ccc(NC(=O)Cc2cccc(O)c2)nc1,55.36%
13,COc1ncnc(N(C)C)c1NC(=O)Cc1c[nH]c2ccc(F)cc12,62.92%
14,CCN1CCNC(=O)C12CCN(S(=O)(=O)c1ccccc1)CC2,-2%
15,COc1ccc(C)cc1CC(=O)NS(=O)(=O)c1ccc(C(N)=O)cc1,43.75%
16,COc1ccccc1C(=O)N1Cc2cc(C)ccc2OCC1CN(C)C (configuration not stated),-71.28%
17,CN1CCC(n2nc(Cc3cccs3)nc2-c2ccncc2)CC1,21.97%
18,COC(=O)[C@@H]1Cc2ncn(C)c2CN1S(=O)(=O)c1ccc(OC)cc1,47.42%
19,CC(C)NC(=O)CC(C)NCc1cc(Cl)ccc1F (configuration not stated),52.51%
20,CCCc1nc(CNc2ccc(F)c(F)c2)no1,-48.48%
21,Cc1nc(N2CCCC(C)C2)nc2cc(S(C)(=O)=O)ccc12 (configuration not stated),-24.78%
22,Cn1cc(CNCCNc2ncc(Cl)cc2Cl)cn1,-12.84%
23,NC(=O)C(NC1CCN(CC2CCCCC2)CC1)c1ccccc1 (configuration not stated),15.27%
24,COc1ccc(C2=Nn3c(CCN)nnc3-c3ccccc3C2)cc1,54.73%
25,CN(C)c1cc(C(=O)N2CCCC2)ccn1,-18.23%
26,CC(C)NC(=O)C1CCc2nnc(C(C)(C)C)n21 (configuration not stated),12.84%
